Laboratory results taken from PubChem BioAssay (NCATS).
Values joined by “and” are separate entries in the source; they are usually repeats but may differ in a detail not shown here. Equal values may be shown once. Results filed as inconclusive are left out. Active and inactive are the calls of the source. Unless noted, calls come from the whole dose curve; as a rule, active = well fitted curve in the direction sought with a large enough effect; inconclusive = small, poorly fitted or top-dose-only effect, or another doubt; inactive = no such curve, though single readings can be large; an effect the other way counts as inactive or inconclusive.

Experiments:
[1] = target: Glutaminase kidney isoform, mitochondrial (Homo sapiens) (UniProt O94925); assay: qHTS for Inhibitors of Glutaminase (GLS): LOPAC Validation (AID 624146); conditions: glutaminase enzyme activity inhibition; series mostly up to 46.1 µM; note: nearly all actives have a fitted effect of over 60% in size; note: potency is the fitted concentration of half-maximal effect
Procedure, shortened: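 hKGA in 45 mM KH2PO4 (pH 8.2), 0.02% Tween-20 with compound, then 1mM L-Glutamine (stock as added) plus glutamate oxidase/HRP/Amplex red coupling mix. Fluorescence read initially and after 30 min at RT; signal change reflects glutamate formation.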

[2] = qHTS of Trypanosoma Brucei Inhibitors: LOPAC Validation (AID 624147); conditions: purified enzyme assay, luminescence, 45 min; series mostly up to 57.5 µM; note: 0% is about no effect
Procedure, shortened: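 Luminescent Kinase-Glo Plus end-point after 45 min room-temperature reaction of T. brucei pyruvate kinase started with 130 uM ADP (final). Buffer TEA 50 mM pH 7.2 with KCl, MgCl2, BSA, Tween-20; titration-based qHTS with fitted concentration-effect curves.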

[3] = qHTS of Nrf2 Activators: LOPAC Validation (AID 624149); conditions: Nrf2/ARE reporter cell assay; series mostly up to 46.1 µM; note: 0% is about no effect
Procedure, shortened: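 Luminescence read-out of ARE-luciferase activation: AREc32_Fluc cells treated with compounds for 24 hr at 37 deg C, then lysed with Steady-Glo for 30 min at room temperature before reading.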

[4] = qHTS assay for small molecule agonists of the antioxidant response element (ARE) signaling pathway (AID 651741; active = well fitted activation curve with a large enough effect in the signal ratio; the % refers to the signal ratio; note: % of control where 0% means no effect); conditions: HepG2 ARE-bla reporter, beta-lactamase FRET ratio, 16 h; series mostly up to 96 µM
Procedure, shortened: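 Compounds in DMSO are pinned onto HepG2 ARE-bla cells (2,000/well) that were preincubated 5 h; plates stay 16 h at 37 C, then beta-lactamase activity is detected with LiveBLAzer B/G substrate by fluorescence.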

[5] = qHTS assay for small molecule activators of the nuclear factor-kappa B (NF-kB) signaling pathway (AID 651749; active = well fitted activation curve with a large enough effect in the signal ratio; the % refers to the signal ratio; note: % of control where 0% means no effect); conditions: NF-kB-bla ME-180 cells, beta-lactamase FRET ratio, 16 h; stronger effect = higher value
Procedure, shortened: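 Screening used 2,000 ME-180 reporter cells per well exposed to pinned compound (23 nL) or DMSO; after 16 hr at 37C, beta-lactamase expression under NF-kB control was assessed through FRET.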

[6] = qHTS assay for small molecule activators of the p53 signaling pathway (AID 651743; active = well fitted activation curve with a large enough effect in the signal ratio, not every such curve was filed as active; the % refers to the signal ratio; note: % of control where 0% means no effect); conditions: HCT-116 p53RE-bla, beta-lactamase FRET ratio, 16 h; activation: stronger effect = higher value
Procedure, shortened: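 Cell-based beta-lactamase reporter (p53 response elements, HCT-116 background). After a 5-hour preincubation, cells received compound for 16 hours at 37 C; substrate development ran 2 hours at room temperature.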

[7] = qHTS assay for small molecule disruptors of the mitochondrial membrane potential - 1 hr assay (AID 651754; calls by dose curve; note: % is set by controls: 0 for no effect and ±100 for the full control effect; nearly all actives have a fitted effect of over 35% in size); conditions: series mostly up to 92.2 µM
Procedure, shortened: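 HepG2, 2,000 cells/well, overnight attachment; cpd or DMSO 1 hr, 37C/5% CO2; Mito-MPS dye 30 min, 37C; fluorescence monomer (490/535) and aggregate (540/590).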

[8] = qHTS assay for small molecule disruptors of the mitochondrial membrane potential - 5 hr assay (AID 651755; calls by dose curve; note: % is set by controls: 0 for no effect and ±100 for the full control effect; nearly all actives have a fitted effect of over 40% in size); conditions: JC-1-type ratio dye; series mostly up to 92.2 µM
Procedure, shortened: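 HepG2 cells, attached overnight at 37C, were exposed to compound or DMSO for 5 hr at 37C, 5% CO2. Mito-MPS dye was then added for 30 min, and fluorescence read at 490/535 nm (monomers) and 540/590 nm (aggregates).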

[9] = target: Glucagon-like peptide 1 receptor (Homo sapiens) (UniProt P43220); assay: qHTS of GLP-1 Receptor Agonists: LOPAC Validation (AID 624148); conditions: GLP-1R agonist cell assay; series mostly up to 46.1 µM;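 note: 0% is about no effect; higher luminescence signal means agonism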
Procedure, shortened: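 HEK293 cells stably co-expressing a cAMP-responsive luciferase reporter and a hypersensitive GLP-1R were plated 12 h at 37 °C and exposed to compounds for 4-6 hr at 37 °C, 5% CO2. Luminescence was read 12 min after adding detection reagent.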

[10] = HTS Assay for Allosteric Antagonists of the Human D2 Dopamine Receptor: Hit Validation in HTRF (AID 624455); conditions: Cells stably expressing D1 dopamine receptor, inhibition mode; series mostly up to 46.1 µM;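 note: stable D1 dopamine receptor cell line scored for blocking the D1 response; % is set by controls: 0 for no effect and ±100 for the full control effect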
Procedure, shortened: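 First, antagonism was screened by calcium flux in a force-coupled, inducible Hek293 Trex D2 line challenged with EC80 dopamine. Hits then went into an HTRF assay in cells stably expressing D1, testing inhibition of the D1 response.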

[11] = Cytotoxicity counterscreen for NFkB agonists and antagonists (AID 624476); conditions: NFkB reporter cell line viability counterscreen; series mostly up to 46.1 µM; note: % is set by controls: 0 for no effect and ±100 for the full control effect
[12] = qHTS Assay for Identification of Small Molecule Agonists for NFkB Signaling Pathway. (AID 624478); conditions: NFkB pathway reporter cell assay, agonist mode, cells co-stimulated with 10 pM TNF alpha; series mostly up to 46.1 µM;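 note: compounds tested together with TNF alpha at its EC50 of 10 pM; 0% is about no effect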
Procedure, shortened: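 ME-180 cervical carcinoma, stable NFkB-RE beta-lactamase reporter; 1000 cells/well, overnight attachment; cpd + TNF alpha 10 pM final, 5 h 37 C; LiveBLAzer 2 h RT; FRET 460/530 nm, ex 405 nm.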

[13] = qHTS Assay for Identification of Small Molecule Antagonists for NFkB Signaling Pathway. (AID 624479; calls by dose curve; note: % is set by controls: 0 for no effect and ±100 for the full control effect); conditions: NFkB pathway reporter cell assay, antagonist mode; series mostly up to 38.3 µM
[14] = Cell Proliferation Assay against the TMD8 Cell Line (AID 651645); conditions: TMD8 DLBCL cell line proliferation/viability; at 46.1 µM (top of the series);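 note: cells exposed to compound for 48 h before reading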
Procedure, shortened: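 Seed log-phase TMD8 cells in RPMI containing 5% FBS, add compounds at once, incubate 48 hours at 37C. Equilibrate to room temperature, add CellTiter-Glo, read luminescence after 15 minutes and express relative to DMSO and bortezomib controls.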

[15] = Cell Proliferation Assay against the HBL1 Cell Line (AID 651646); conditions: HBL1 DLBCL cells; at 46.1 µM (top of the series);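 note: cells exposed to compound for 48 h before reading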
Procedure, shortened: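 500 log-phase HBL1 cells per well in phenol red-free RPMI with 5% FBS were treated with compounds for 48 h at 37 °C, 5% CO2. Viability was read by CellTiter-Glo luminescence, normalized to DMSO (100%) and 9.2 uM bortezomib final (0%).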

[16] = Cell Proliferation Assay against the TMD8 Cell Line (Caspase readout at 16 hrs) (AID 651712); conditions: TMD8 lymphoma cells, caspase activation luminescence; series mostly up to 46.1 µM
Procedure, shortened: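 TMD8 cells (500/well) in phenol-red-free RPMI with glutamine, 5% FBS, were exposed to compounds for 16 h at 37 °C. Caspase 3/7 activation was read by Caspase-Glo luminescence; percent activity normalised to DMSO (0%) and 9.2 uM bortezomib final (100%).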

Glutaminase kidney isoform, mitochondrial (Homo sapiens), sequence (O94925 whole entry, looked up, canonical isoform): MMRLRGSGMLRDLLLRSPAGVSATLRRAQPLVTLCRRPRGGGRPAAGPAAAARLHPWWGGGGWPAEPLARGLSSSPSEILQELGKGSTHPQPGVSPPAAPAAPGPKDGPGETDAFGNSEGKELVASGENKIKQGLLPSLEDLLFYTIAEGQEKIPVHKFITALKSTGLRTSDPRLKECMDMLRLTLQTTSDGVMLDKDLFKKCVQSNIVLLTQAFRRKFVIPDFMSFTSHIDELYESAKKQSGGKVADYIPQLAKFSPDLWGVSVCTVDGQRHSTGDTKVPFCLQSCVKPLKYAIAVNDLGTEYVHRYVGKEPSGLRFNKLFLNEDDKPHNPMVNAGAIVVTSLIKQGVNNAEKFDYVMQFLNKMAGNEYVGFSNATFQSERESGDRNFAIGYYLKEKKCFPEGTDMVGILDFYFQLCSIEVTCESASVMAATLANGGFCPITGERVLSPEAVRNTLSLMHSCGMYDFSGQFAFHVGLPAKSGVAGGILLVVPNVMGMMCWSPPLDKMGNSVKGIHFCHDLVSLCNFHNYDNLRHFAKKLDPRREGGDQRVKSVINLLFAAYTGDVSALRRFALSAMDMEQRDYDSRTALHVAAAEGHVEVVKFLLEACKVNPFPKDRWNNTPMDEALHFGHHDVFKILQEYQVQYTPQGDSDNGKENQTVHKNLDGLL
Glucagon-like peptide 1 receptor (Homo sapiens), sequence (P43220 whole entry, looked up): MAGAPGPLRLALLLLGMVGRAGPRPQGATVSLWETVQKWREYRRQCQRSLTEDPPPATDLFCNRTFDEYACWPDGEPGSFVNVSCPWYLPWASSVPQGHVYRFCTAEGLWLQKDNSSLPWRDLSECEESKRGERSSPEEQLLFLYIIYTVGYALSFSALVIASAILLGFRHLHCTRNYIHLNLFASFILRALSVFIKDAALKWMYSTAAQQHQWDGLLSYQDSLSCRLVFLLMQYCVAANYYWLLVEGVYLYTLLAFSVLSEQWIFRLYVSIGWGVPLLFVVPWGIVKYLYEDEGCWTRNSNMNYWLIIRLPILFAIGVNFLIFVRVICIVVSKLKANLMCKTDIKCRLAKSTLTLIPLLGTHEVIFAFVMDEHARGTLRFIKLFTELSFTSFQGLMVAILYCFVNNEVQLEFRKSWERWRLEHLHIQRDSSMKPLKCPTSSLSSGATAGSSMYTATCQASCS

CN1[C@@H](CC(=O)c2ccccc2)CCC[C@H]1C[C@H](O)c1ccccc1
inactive: Potency [1] | Potency [2] | outcome [3]

C=CC(N)CCC(=O)O (centres undefined)
inactive: Potency [1] | Potency [2] | outcome [3]

O=C(O)[C@H](O)[C@@H](O)[C@H](O)[C@H](O)CO
inactive: Potency [4] | activation [5] -5.45%

C#C[C@]1(O)CC[C@H]2[C@@H]3CCc4cc(O)ccc4[C@H]3CC[C@@]21C
inactive: activation [6] 11.3% and 11.7% | activation [5] 2.58% and -0.453% | Potency [7] | Potency [8]

CCCOC(=O)c1ccc(O)cc1
inactive: activation [6] -1.88% and -2.94% and -1.35%

C[N+](C)(CCCCCC[N+](C)(C)CCCN1C(=O)c2cccc3cccc(c23)C1=O)CCCN1C(=O)c2cccc3cccc(c23)C1=O
inactive: Potency [1] | Potency [2] | outcome [9] | outcome [3] | Potency [10]

O=C(/C=C/c1ccc(O)c(O)c1)OCCc1ccccc1
inactive: Potency [2] | outcome [9] | Potency [10]
active: Potency [1] 891 nM

CCCCCC(O)c1cccc(OCc2ccc3ccccc3n2)c1 (centres undefined)
inactive: Potency [1] | Potency [2] | outcome [9] | Potency [10]

CSc1ccccc1N1CCN(CCCCCC(=O)NC2CCCc3ccccc32)CC1 (centres undefined)
inactive: Potency [1] | Potency [2] | outcome [9] | outcome [3] | Potency [10]

CCCCCCCCCCCCCCCCCCNC(=O)OCC(COP(=O)([O-])OCC[n+]1ccsc1)OC (centres undefined)
inactive: Potency [1] | Potency [2] | outcome [9] | outcome [3] | Potency [10]

C[N+]1(C)CCC(OC(=O)C(c2ccccc2)c2ccccc2)CC1
inactive: Potency [1] | Potency [2] | outcome [9] | Potency [10]

NCCCCCCCCCCN
inactive: Potency [1] | Potency [2] | outcome [9] | outcome [3] | Potency [10]

CCOC(=O)C1=C(C)NC(C)=C(C(=O)OCC)C1c1c(F)c(F)c(F)c(F)c1F
inactive: Potency [1] | Potency [2] | outcome [9] | Potency [10]

O=C(c1ccc(OCCCc2cnc[nH]2)cc1)C1CC1
inactive: Potency [1] | Potency [2] | outcome [9] | outcome [3] | Potency [10]

O=C(O)CC1CC(c2ccccc2)=NO1 (centres undefined)
inactive: Potency [1] | Potency [2] | outcome [9] | outcome [3] | Potency [10]

CN(C)CCCO[C@@H]1[C@H]2OC(C)(C)O[C@H]2O[C@@H]1[C@H](O)CO
inactive: Potency [1] | Potency [2] | outcome [9] | Potency [10]

N[C@@H](CC(=O)O)C(=O)O
inactive: Potency [1] | Potency [2] | outcome [9] | Potency [10]

COc1ccccc1CNCCCCCCNCCCCCCCCNCCCCCCNCc1ccccc1OC
inactive: Potency [1] | Potency [2] | outcome [9] | Potency [10]

O=C(O)[C@@H]1C[C@@H](C(=O)O)N1
inactive: Potency [1] | Potency [2] | outcome [9] | outcome [3] | Potency [10]

C[C@@H](CN1CCC(Cc2ccccc2)CC1)[C@@H](O)c1ccc(O)cc1
inactive: Potency [1] | Potency [2] | outcome [9] | outcome [3] | Potency [10]

CCCCN1CCC(n2c(=O)[nH]c3ccccc32)CC1
inactive: Potency [1] | Potency [2] | outcome [9] | Potency [10]

O=C(O)[C@@H]1C[C@H](C(=O)O)N1
inactive: Potency [1] | Potency [2] | outcome [9] | Potency [10]

CN(C)CCC(c1ccc(Cl)cc1)c1ccccn1 (centres undefined)
inactive: Potency [1] | Potency [2] | outcome [9] | outcome [3] | Potency [10] | activation [6] -2.38% | activation [5] -0.341% | Potency [8]

Cc1cc(NC(=O)Nc2ccc3c(ccn3C)c2)sn1
inactive: Potency [1] | Potency [2] | outcome [9] | Potency [10]

CN1CCc2cc(NC(=O)Nc3cccnc3)ccc21
inactive: Potency [1] | Potency [2] | outcome [9] | Potency [10]

O=C(O)CC[C@@H](C(=O)O)N1C(=O)c2ccccc2C1=O
inactive: Potency [1] | Potency [2] | outcome [9] | Potency [10]

CCCCCCCCCCCCCCCCCC(=O)OC(CC(=O)O)C[N+](C)(C)C (centres undefined)
inactive: Potency [1] | Potency [2] | outcome [9] | Potency [10]

Cn1ncc(S(=O)(=O)Cc2ccccc2)c(Br)c1=O
inactive: Potency [1] | Potency [2] | outcome [9] | Potency [10]

NC(N)=NC(=O)c1nc(Cl)c(N2CCCCCC2)nc1N
inactive: Potency [1] | Potency [2] | outcome [9] | Potency [10]

CN1C2CC(OC(=O)[C@H](CO)c3ccccc3)CC1C1OC12 (some centres undefined)
inactive: Potency [1] | Potency [2] | outcome [9] | outcome [3] | Potency [10]

NC(CCCP(=O)(O)O)C(=O)O (centres undefined)
inactive: Potency [1] | Potency [2] | outcome [9] | outcome [3] | Potency [10]

CN1CCC[C@H]1c1cccnc1
inactive: Potency [1] | Potency [2] | outcome [9] | outcome [3] | Potency [10] | Potency [7] | Potency [8]

CN1CC(=O)N/C1=N/C(=O)Nc1cccc(Cl)c1
inactive: Potency [1] | Potency [2] | outcome [9] | outcome [3] | Potency [10] | Potency [11] | outcome [12] | outcome [13] | outcome [16]
111%: viability, percent of control [15]
105%: viability (% of control) [14]
